Most compounds without a hit are left out; they make up all but 1.3% or so of the library.
Glioma ERSR ind: induces the endoplasmic reticulum stress response in human glioma cells. U87-MG GRP78 promoter luciferase reporter, 16 h. 420,000 compounds, 0.02% hits. Potency, µM, for the others: top-dose activation, usual class: activators. AID 602332; also: potency is read from the fitted curve at half-maximal effect; series mostly up to about 76 µM; % of control where 0% means no effect; nearly all actives have a fitted effect of over 35% in size
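Stably transfected U87-MG human glioma cells carrying a GRP78-based luminescent sensor were seeded at 1000 cells/well, pin-dosed with compounds and incubated 16 h. Luciferase reagent was then added, and end-point luminescence was read after 10 min at room temperature.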
TRPML1 blocker: human mucolipin-1 channel inhibition; Q9GZU1; TRPML1-inducible cells, Ca2+ dye fluorescence, FDSS; hits give low values; inhibition of EC80 agonist-evoked calcium signal; activity change, negative = inhibition, % (no concentration beside the values); 390,000 compounds, 0.02% hits; AID 624415; in the data active = activity change below about -50%; inconclusive = between about -30% and that limit;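 also: stimulus is agonist 54-4 at its EC80 concentration; % is scaled to controls: 0 for no effect and ±100 for the full control effect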
Target sequence (Q9GZU1 whole entry, looked up): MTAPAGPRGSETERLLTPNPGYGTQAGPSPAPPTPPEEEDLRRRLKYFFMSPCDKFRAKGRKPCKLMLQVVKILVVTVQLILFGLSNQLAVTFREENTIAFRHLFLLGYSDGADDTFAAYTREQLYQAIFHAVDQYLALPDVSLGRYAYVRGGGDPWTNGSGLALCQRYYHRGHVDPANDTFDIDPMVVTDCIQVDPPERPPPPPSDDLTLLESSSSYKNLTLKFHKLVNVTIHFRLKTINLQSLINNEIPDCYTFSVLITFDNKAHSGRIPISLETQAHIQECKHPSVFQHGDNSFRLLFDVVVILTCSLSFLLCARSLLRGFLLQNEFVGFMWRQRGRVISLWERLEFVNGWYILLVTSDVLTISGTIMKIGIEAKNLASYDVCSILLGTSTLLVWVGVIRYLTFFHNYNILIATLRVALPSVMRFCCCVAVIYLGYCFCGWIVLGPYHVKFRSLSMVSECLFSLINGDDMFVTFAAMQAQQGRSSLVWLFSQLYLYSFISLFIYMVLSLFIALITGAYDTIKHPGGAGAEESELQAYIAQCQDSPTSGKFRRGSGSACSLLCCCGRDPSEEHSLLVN
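TRPML1-DL cells, Tet-induced overnight (~16 h, 37 °C) at 1,500 cells/well, were loaded with Ca8 no-wash dye plus quencher for 45-90 min at room temperature. Compounds were pinned during FDSS kinetic reading; agonist 54-4 at EC80 (4 uM final) then added.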
Vif-A3G inh: Vif-A3G binding inhibition. Q9HC16. HeLa A3G-eYFP + Vif (tagged APOBEC3G with the HIV-1 protein that degrades it), YFP fluorescence, overnight. Potency, µM (top dose mostly 46.1 µM), for inactives: at the highest dose activity, negative = active, most hits filed as inhibitors. 410,000 compounds, 0.076% hits. AID 602310; also: potency is read from the fitted curve at half-maximal effect; % is scaled to controls: 0 for no effect and ±100 for the full control effect; nearly all actives have a fitted effect of over 60% in size
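Read-out is eYFP fluorescence (Ex 488/Em 500-530) from Vif-expressing HeLa A3G-eYFP cells; more signal means A3G escaped Vif-mediated degradation. Cells plated overnight, compound pinned in, incubated overnight at 37 deg C.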
Vif-APOBEC3F blk: blocks the Vif interaction with APOBEC3F. AID 602313. HeLa A3F-eYFP + Vif (tagged APOBEC3F with the HIV-1 protein that degrades it), YFP fluorescence increase. Potency, µM (highest dose often 46.1 µM), without a hit: top-dose activity, negative = active. 390,000 compounds, 0.2% hits; also: potency is read from the fitted curve at half-maximal effect; % of control where 0% means no effect; nearly all actives have a fitted effect of over 65% in size
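HeLa cells stably expressing Vif plus C-terminally eYFP-tagged A3F were seeded, incubated overnight at 37 deg C, dosed with compound, incubated overnight again at 37 deg C. Yellow fluorescence (Ex 488/Em 500-530) reported blocked Vif-mediated A3F-eYFP degradation.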
12-LOX inh: inhibitors of human 12S-lipoxygenase ALOX12; P18054; 580,000 compounds, 1.1% hits; AID 1671190; Potency, µM (highest dose often 108 µM), without a hit: top-dose activity change, negative = inhibition, most hits filed as inhibitors; purified 12hLO, xylenol orange hydroperoxide absorbance; also: potency is read from the fitted curve at half-maximal effect; % is scaled to controls: 0 for no effect and ±100 for the full control effect
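Hydroperoxide product was detected by ferrous iron/xylenol orange as the 573 to 405 nm absorbance ratio. Arachidonic acid at 40 uM (final) was turned over for 30 min at room temperature by 150 nM human 12hLO, pH 7.0 Hepes buffer, after 15 min compound preincubation.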
TRPML1 agonist: activates the human TRPML1 channel; 410,000 compounds, 0.12% hits; activation, % (concentration not given with the values); AID 624414; Q9GZU1; TRPML1-expressing cells, Ca2+ dye fluorescence, FDSS; in the data active = activation above about 50%; inconclusive = mostly about 30% to 49%; also: 0% is about no effect
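TRPML1-DL cells, Tet-induced overnight (~16 h, 37 degrees C), loaded 45-90 min at room temperature with Ca8 no-wash calcium dye plus quencher. FDSS fluorescence: 10 s baseline, compound pin-transfer, 110 s agonist read, then EC80 54-4 (4uM final) and 110 s antagonist read.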
* marks the source's active call; other numbers are inactive results; u = inconclusive; x = not tested or not shown; ! = not confirmed by another sample; [ ] = remark or other dose. Unless noted, calls follow the shape of the dose curve; as a rule, active = well fitted curve in the direction sought with a large enough effect; inconclusive = small, poorly fitted or top-dose-only effect, or another doubt; inactive = no such curve, though single readings can be large; an effect the other way counts as inactive or inconclusive.

SMILES	Glioma ERSR ind	TRPML1 blocker	Vif-A3G inh	Vif-APOBEC3F blk	12-LOX inh	TRPML1 agonist
COc1cc(/C=N/NC(=O)c2nonc2C)ccc1O	6.0%	3.4	-7.3%	-22.9%	1.1%	-0.1
Cc1ccc(-c2csc3nc4cc(C(=O)NC5CCC(O)CC5)ccc4c(=O)n23)cc1 (stereo not drawn)	-2.4%	-1.8	-4.8%	-6.0%	11.2µM*	0.8
CN(C)/C=C1\C=C2C(=O)c3ccccc3N2C1=O	-6.6%	u	6.8%	3.1%	u	57.1*
CCCCOC(=O)c1nc2ccccc2nc1Nc1cccc(OC)c1	x	x	x	x	6.31µM*	x
COc1ccc(S(=O)(=O)N(C(=O)c2ccco2)c2cc3sc(=O)oc3c3ccccc23)cc1	-7.7%	19.6	u	2.1%	u	1.4
CCN1/C(=C/C=C/c2sc3ccccc3[n+]2CC)Sc2ccccc21	-6.2%	-4.0	4.4%	-25.8%	-38.9%[12.5 µM]	-0.3
CC(CCc1ccc(O)cc1)NCCc1ccc(O)c(O)c1 (stereo not drawn)	u	-1.4	-0.6%	-5.4%	1.44µM*!	0.3
Cc1cc(-c2ccc(N=Cc3cccc(Cl)c3)c(C)c2)ccc1N=Cc1cccc(Cl)c1	x	x	x	x	-8.7%	x
CC(=O)c1ccc(N2CCN(c3ccc(S(=O)(=O)NCCCN(C)C)cc3[N+](=O)[O-])CC2)cc1	-3.4%	3.0	4.2%	0.1%	-18.7%	1.8
COc1ccc(CN2C(=O)C(n3ccc4ccccc43)c3cc(OC(F)(F)F)ccc32)cc1 (stereo not drawn)	x	x	x	x	39.8µM*	x
CCn1c(=S)sc2c(=O)n(-c3ccccc3)c(=S)[nH]c21	-2.2%	-13.4	-1.3%	-8.4%	-10.5%	-0.6
Cc1ccc2c(=O)c(-c3nc(-c4cccc(F)c4)no3)cn(CC(=O)NCc3ccco3)c2n1	x	x	x	x	10µM*	x
CC1(C)CC(N2CCCC2)=CC(=[N+]2CCCC2)C1	-2.0%	-0.2	4.4%	-2.0%	39.8µM*	6.2
Cc1ccc(Cn2cc(-c3ccncc3)cc2C(=O)NC2CC2)cc1	x	x	x	x	28.2µM*	x
CC(Oc1ccc(F)cc1)C(=O)Nc1ccc2nsnc2c1 (stereo not drawn)	x	x	x	x	0.6%	x
NC(=O)c1ccc(NCC2CCCO2)c([N+](=O)[O-])c1 (stereo not drawn)	-1.6%	0.1	-3.9%	-22.9%	-24.9%	0.5
Cc1sc(/N=C/c2c[nH]c3ccccc23)c(C#N)c1C	x	x	x	x	20µM*	x
O=C1CC(c2ccc(Cl)cc2)CC(=O)C1CS(=O)(=O)c1ccccc1 (stereo not drawn)	0.7%	-9.1	0.9%	1.3%	35.5µM*	0.2
Cc1ccc(-c2noc([C@@H]3Cc4nc[nH]c4CN3C(=O)Nc3ccc(Cl)cc3)n2)cc1	x	x	x	x	15.4%[176 µM]	x
CCCCCCn1c(N2CCN(CC(=O)OC)CC2)nc2c1c(=O)[nH]c(=O)n2C	x	x	x	x	3.8%	x
Cc1c(Cl)cccc1NC(=O)CSC1=NS(=O)(=O)c2ccccc2N1Cc1ccccc1	x	x	x	x	-3.1%	x
Cc1ccc(-c2csc(NS(=O)(=O)c3cccc(F)c3)n2)o1	-1.5%	-1.3	0.5%	-27.5%	15.8µM*	1.4
COC(=O)c1cc2c(c3c4ccccc4n(S(=O)(=O)c4ccc(OC)cc4)c13)C(=O)N(Cc1ccco1)C2	x	x	x	x	39.8µM*	x
CCc1nc2n(n1)C1(CCCCC1)[C@@H]1CCCC[C@@H]1N2C(=O)C1CC1	x	x	x	x	-1.3%	x
Cc1ccc(N2C(=O)/C(=C/c3cccnc3)SC2=S)cc1	-1.7%	2.6	2.2%	4.5%	2.6%	-0.3
SMILES	Glioma ERSR ind	TRPML1 blocker	Vif-A3G inh	Vif-APOBEC3F blk	12-LOX inh	TRPML1 agonist
CCNC(=O)c1ccccc1OCc1ccc(Cl)cc1	x	x	x	x	3.7%	x
CCCCn1c(-n2nc(C)c(C)c2C)nc2c1c(=O)n(CC(N)=O)c(=O)n2C	x	x	x	x	0.9%	x
CC1(C)CC2(CC(c3ccccc3)c3ccc(O)cc3O2)NC(=S)N1 (stereo not drawn)	-4.9%	-2.8	-0.8%	-23.0%	u	-0.3
N#C/C(=C\C=C\c1ccco1)C(=O)NC1CCCCCC1	x	x	x	x	12.6µM*	x
CC1=NN(c2ccccc2)C(c2ccco2)C1 (stereo not drawn)	0.8%	-12.2	-3.5%	-16.6%	u	0.8
CCCCCCCC/C=C\CCCCCCCC(=O)NCc1ccc(O)c(OC)c1	-1.6%	x	x	x	0.0%	x
CC(C)(Cc1ccc(O)cc1)NC(=O)CC(=O)N/N=C/c1ccc(Cl)cc1	-3.6%	11.4	-28.6%	-7.2%	8.91µM*	-0.4
